Data reported in PubChem BioAssay (Tox21).
Inconclusive results are not listed. Where a structure was tested more than once in an assay, its records may differ in their call. The source made the active and inactive calls. Unless noted, calls follow the shape of the dose curve; as a rule, active = well fitted curve in the direction sought with a large enough effect in the repeat runs; inconclusive = weak or mixed curves; inactive = no such curve, though single readings can be large; an effect the other way counts as inactive or inconclusive.

Experiments:
[1] = target: Retinoic acid receptor RXR-alpha (Homo sapiens) (UniProt P19793); assay: qHTS assay to identify small molecule agonists of the RXR signaling pathway (AID 1159527; calls by dose curve; also: nearly all actives have a fitted effect of over 35% in size)
Procedure, shortened: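 qHTS of the Tox21 10K library in GeneBLAzer RXR-alpha HEK 293T cells carrying a beta-lactamase reporter […]; 16 hr treatment, 9-cis retinoic acid as agonist control, FRET read-out.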

[2] = qHTS assay to identify small molecule agonists of the RXR signaling pathway - cell viability counter screen (AID 1159529); also: nearly all actives have a fitted effect of over 50% in size
Procedure, shortened: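 Cell viability is measured by CellTiter-Glo luminescence, 30 min at room temperature, in wells already read for beta-lactamase. Engineered HEK 293T cells (RXR-alpha-UAS-bla) are dosed 16 hr at 37 C. Tetraoctyl ammonium bromide serves as positive control.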

[3] = qHTS assay to identify small molecule antagonists of the retinoid acid receptor (RAR) signaling pathway - cell viability counter screen (AID 1159551); also: nearly all actives have a fitted effect of over 35% in size
Procedure, shortened: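 In this counter screen, the RARE-luciferase line C3RL4 was exposed for 6 h at 37 C and 5% CO2 to compounds with retinol at 1 uM final. Cellular ATP, read by luminescence, served as the viability measure.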

[4] = qHTS assay to identify small molecule antagonists of the retinoic acid receptor (RAR) signaling pathway (AID 1159552; also: nearly all actives have a fitted effect of over 50% in size)
Procedure, shortened: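 Quantitative HTS in C3RL4 RARE-luciferase reporter cells. Compounds were added with 1 uM (final) retinol; luminescence was read after 6 hr.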

[5] = qHTS assay to identify small molecule agonists of the retinoic acid receptor (RAR) signaling pathway (AID 1159553); conditions: C3RL4 RARE luciferase reporter, agonist, 6 h
Procedure, shortened: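 In this cell-based screen, 1,000 C3RL4 cells per well were cultured overnight, dosed with test chemicals in DMSO for 6 hr, and assessed for RARE luciferase luminescence.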

[6] = qHTS assay to identify small molecule antagonists of the estrogen related receptor (ERR) signaling pathway from Tox21 library - cell viability counter screen (AID 1224834); also: nearly all actives have a fitted effect of over 30% in size
Procedure, shortened: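 Counter screen run in ERR cells (2,000 cells/well): cells pre-incubated 6 h, then treated with compounds for 17.5 h at 37 C. Fluorescence was read 30 min after CellTiter-Fluor addition.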

[7] = target: Luciferin 4-monooxygenase (Photinus pyralis) (UniProt P08659); assay: qHTS assay to identify small molecule inhibitors of firefly luciferase (AID 1224835); also: nearly all actives have a fitted effect of over 25% in size
Procedure, shortened: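 Inhibition of purified Photinus luciferase is measured by luminescence. Substrate levels (D-luciferin, ATP) sit at their KM values. Each compound is tested in a concentration series.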

[8] = qHTS assay to identify small molecule agonists of the constitutive androstane receptor (CAR) signaling pathway - cell viability counter screen (AID 1224836); also: nearly all actives have a fitted effect of over 45% in size
Procedure, shortened: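 Counter screen multiplexed with the CAR reporter readout: HepG2 cells co-transfected with hCAR and the CYP2B6-2.2kb construct receive a 15-concentration compound series and 0.75 uM PK11195 (final), then CellTiter-Fluor fluorescence is read after 23 h.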

[9] = qHTS assay to identify small molecule antagonists of the constitutive androstane receptor (CAR) signaling pathway - cell viability counter screen (AID 1224837); also: nearly all actives have a fitted effect of over 45% in size
Procedure, shortened: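 CITCO at 50 nM final was added alongside compounds (15 concentrations) to double-stable hCAR/CYP2B6-2.2kb HepG2 cells. Following 23 hr at 37 C, cell viability was quantified by CellTiter-Fluor fluorescence intensity.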

[10] = target: Nuclear receptor subfamily 1 group I member 3 (Homo sapiens) (UniProt Q14994); assay: qHTS assay to identify small molecule antagonists of the constitutive androstane receptor (CAR) signaling pathway (AID 1224838); also: nearly all actives have a fitted effect of over 40% in size
Procedure, shortened: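 Inhibition of CITCO-driven (50 nM final) CYP2B6 reporter expression is measured in HepG2 cells stably carrying hCAR. Fifteen compound concentrations are applied for 24 h at 37 C, followed by luciferase luminescence.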

[11] = target: Nuclear receptor subfamily 1 group I member 3 (Homo sapiens) (UniProt Q14994); assay: qHTS assay to identify small molecule agonists of the constitutive androstane receptor (CAR) signaling pathway (AID 1224839); also: nearly all actives have a fitted effect of over 15% in size
Procedure, shortened: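 A 15-concentration quantitative screen uses HepG2 cells co-transfected stably with human CAR and CYP2B6-2.2kb reporter. Treatment lasts 24 h with 0.75 uM PK11195 final present; ONE-Glo luminescence is the signal.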

[12] = qHTS assay to identify small molecule antagonists of the estrogen related receptor signaling pathway with the pleiotropic PPARgamma coactivator (PGC) from Tox21 10K library - cell viability counter screen (AID 1224840; active = well fitted cell-killing curve with a large enough effect in the repeat runs, not every such curve was filed as active; also: nearly all actives have a fitted effect of over 40% in size)
Procedure, shortened: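 Readout: fluorescence intensity from CellTiter-Fluor after 30 min at 37 C/5% CO2. Preceded by 17.5 h treatment of PGC/ERR cells with DMSO-dissolved compounds, added 6 h post-seeding.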

[13] = qHTS assay to identify small molecule agonists of the hypoxia (HIF-1) signaling pathway - cell viability counter screen (AID 1224844; calls by dose curve; also: nearly all actives have a fitted effect of over 50% in size)
Procedure, shortened: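 In this counter screen, HRE-bla ME-180 cell viability after 17 hrs of compound exposure at 37C was read by CellTiter-Glo luminescence, multiplexed with the beta-lactamase reporter measurement.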

[14] = qHTS assay to identify small molecule agonists of the hypoxia (HIF-1) signaling pathway (AID 1224846; active = well fitted activation curve with a large enough effect in the signal ratio in the repeat runs, not every such curve was filed as active; the % refers to the signal ratio)
Procedure, shortened: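 ME-180 HRE-bla reporter cells; compounds in DMSO, 17 h at 37C; read-out beta-lactamase via CCF4-AM FRET.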

[15] = qHTS assay to identify small molecule agonists of H2AX - cell viability counter screen (AID 1224847; calls by dose curve; also: top concentration of the series differs between compounds; nearly all actives have a fitted effect of over 30% in size)
Procedure, shortened: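 We seed wild-type CHO-K1 cells overnight, treat them for 3 hr at 37C with compounds in 15-concentration series, and quantify remaining viability by CellTiter-Glo luminescence.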

[16] = qHTS assay to identify small molecule agonists of H2AX (AID 1224845; active = well fitted activation curve with a large enough effect in the signal ratio in the repeat runs, not every such curve was filed as active; the % refers to the signal ratio)
Procedure, shortened: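 Phospho-H2AX Ser139 measured by HTRF (ex 320 nm; em 665 and 620 nm) after 24 hr antibody incubation. Compounds, 15 concentrations, 0.76% DMSO, were applied to CHO-K1 cells for 3hr at 37C before lysis.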

[17] = target: Thyrotropin receptor (Homo sapiens) (UniProt P16473); assay: qHTS assay to identify small molecule agonists of the thyroid stimulating hormone receptor (TSHR) signaling pathway (AID 1224843; calls by dose curve; also: nearly all actives have a fitted effect of over 45% in size)
Procedure, shortened: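 Agonist activity read as cAMP rise via d2/cryptate HTRF competition, 1 h room-temperature detection, in HEK293 cells expressing TSHR. Fifteen-point titrations, each run in triplicate, with a 30 min room-temperature incubation beforehand.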

[18] = qHTS assay to identify small molecule antagonists of the estrogen related receptor signaling pathway with the pleiotropic PPARgamma coactivator (PGC) from Tox21 10K library (AID 1224841; call rule not given here; also: actives are mostly falling curves and most rising ones were filed inactive; nearly all actives have a fitted effect of over 50% in size; also: potency is read from the fitted curve at half-maximal effect)
Procedure, shortened: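 One-Glo luminescence, measured after half an hour at room temperature, quantified reporter output of PGC/ERR cells. These had been plated at 2,000 per well, incubated 6 h, dosed with compounds in DMSO, then kept 18 h at 37 C.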

[19] = qHTS assay to identify small molecule antagonists of the estrogen related receptor (ERR) signaling pathway - cell viability counter screen (AID 1224818)
Procedure, shortened: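 Viability of ERR cells, CellTiter-Fluor fluorescence; 17.5 h compound exposure at 37 C, DMSO vehicle; 30 min reagent incubation at 37 C/5% CO2.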

[20] = qHTS assay to identify small molecule antagonists of the estrogen related receptor signaling pathway with the pleiotropic PPARgamma coactivator (PGC) cell viability counter screen (AID 1224822)
Procedure, shortened: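 17.5 h compound treatment of PGC/ERR cells at 37 C; readout CellTiter-Fluor fluorescence; run alongside the PGC/ERR antagonist screen to flag cytotoxic compounds.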

[21] = activation: at 73.3 µM (top of the series) unless noted
% is scaled to controls: 0 for no effect and ±100 for the full control effect.

Nuclear receptor subfamily 1 group I member 3 (Homo sapiens), sequence (Q14994 whole entry, looked up): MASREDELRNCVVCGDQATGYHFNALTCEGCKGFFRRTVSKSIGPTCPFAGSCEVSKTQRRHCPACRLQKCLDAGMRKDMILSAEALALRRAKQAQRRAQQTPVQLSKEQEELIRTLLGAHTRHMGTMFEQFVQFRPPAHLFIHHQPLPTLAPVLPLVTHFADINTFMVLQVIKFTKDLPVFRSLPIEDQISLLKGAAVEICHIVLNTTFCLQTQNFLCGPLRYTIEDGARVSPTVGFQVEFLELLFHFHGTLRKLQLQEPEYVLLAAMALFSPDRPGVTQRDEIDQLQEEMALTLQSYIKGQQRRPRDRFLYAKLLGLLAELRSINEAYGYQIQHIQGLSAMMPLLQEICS
Luciferin 4-monooxygenase (Photinus pyralis), sequence (P08659 whole entry, looked up): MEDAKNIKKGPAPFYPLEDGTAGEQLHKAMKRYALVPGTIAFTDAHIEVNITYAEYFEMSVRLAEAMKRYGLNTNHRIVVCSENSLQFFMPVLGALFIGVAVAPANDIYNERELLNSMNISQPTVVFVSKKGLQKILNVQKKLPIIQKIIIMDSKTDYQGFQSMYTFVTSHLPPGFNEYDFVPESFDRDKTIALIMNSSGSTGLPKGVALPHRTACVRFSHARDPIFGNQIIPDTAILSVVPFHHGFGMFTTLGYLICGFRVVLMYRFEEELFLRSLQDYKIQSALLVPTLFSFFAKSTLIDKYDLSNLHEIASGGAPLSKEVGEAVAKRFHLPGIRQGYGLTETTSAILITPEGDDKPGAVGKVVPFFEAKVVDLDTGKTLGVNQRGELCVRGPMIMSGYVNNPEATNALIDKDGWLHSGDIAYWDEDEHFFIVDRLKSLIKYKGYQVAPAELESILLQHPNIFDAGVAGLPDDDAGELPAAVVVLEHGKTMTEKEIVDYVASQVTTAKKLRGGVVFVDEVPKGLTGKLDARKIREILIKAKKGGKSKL
Thyrotropin receptor (Homo sapiens), sequence (P16473 whole entry, looked up): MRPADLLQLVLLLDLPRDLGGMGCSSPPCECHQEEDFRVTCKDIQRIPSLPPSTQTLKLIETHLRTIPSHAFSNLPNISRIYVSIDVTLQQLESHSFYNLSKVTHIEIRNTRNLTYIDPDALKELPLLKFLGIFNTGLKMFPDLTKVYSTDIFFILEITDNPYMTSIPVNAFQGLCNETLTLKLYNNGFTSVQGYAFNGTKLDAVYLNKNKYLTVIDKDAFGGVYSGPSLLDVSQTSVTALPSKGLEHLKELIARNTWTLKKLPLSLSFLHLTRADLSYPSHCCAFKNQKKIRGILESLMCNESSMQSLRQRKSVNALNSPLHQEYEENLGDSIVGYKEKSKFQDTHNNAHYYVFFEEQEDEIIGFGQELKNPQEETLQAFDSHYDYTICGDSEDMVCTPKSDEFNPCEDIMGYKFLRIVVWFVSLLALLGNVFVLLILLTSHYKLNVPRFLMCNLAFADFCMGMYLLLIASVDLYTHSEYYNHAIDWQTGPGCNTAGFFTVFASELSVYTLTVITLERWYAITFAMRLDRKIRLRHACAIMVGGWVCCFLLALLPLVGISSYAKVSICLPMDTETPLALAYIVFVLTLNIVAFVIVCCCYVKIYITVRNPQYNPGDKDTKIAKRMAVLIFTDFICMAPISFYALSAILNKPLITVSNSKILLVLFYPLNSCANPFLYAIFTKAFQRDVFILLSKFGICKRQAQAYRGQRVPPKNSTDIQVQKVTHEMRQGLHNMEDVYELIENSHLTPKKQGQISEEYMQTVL
Retinoic acid receptor RXR-alpha (Homo sapiens), sequence (P19793 whole entry, looked up): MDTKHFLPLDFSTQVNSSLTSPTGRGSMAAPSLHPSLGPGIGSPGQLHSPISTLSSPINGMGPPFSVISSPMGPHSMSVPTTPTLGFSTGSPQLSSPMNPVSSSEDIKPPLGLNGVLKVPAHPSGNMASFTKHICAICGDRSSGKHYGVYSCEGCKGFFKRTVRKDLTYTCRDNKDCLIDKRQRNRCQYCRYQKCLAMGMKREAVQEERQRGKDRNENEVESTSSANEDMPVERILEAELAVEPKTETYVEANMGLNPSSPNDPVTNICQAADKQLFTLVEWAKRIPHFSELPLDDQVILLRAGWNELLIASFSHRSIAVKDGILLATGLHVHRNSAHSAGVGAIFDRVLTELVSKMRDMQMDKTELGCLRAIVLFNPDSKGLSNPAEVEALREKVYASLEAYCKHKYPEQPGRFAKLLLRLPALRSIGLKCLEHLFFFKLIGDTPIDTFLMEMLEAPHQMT

O=[N+]([O-])c1ccc([As](=O)(O)O)cc1
inactive: Potency [1] | Potency [2] | outcome [3] | Potency [4] | Potency [5, 21] | Potency [6] | Potency [7] | Potency [8] | Potency [9] | Potency [10] | Potency [11] | Potency [12] | Potency [13] | outcome [14] | Potency [15]

CC(C)(Cl)Cl
inactive: Potency [1] | Potency [2] | outcome [3] | Potency [4] | Potency [5, 21] | Potency [6] | Potency [7] | Potency [8] | Potency [9] | Potency [10] | Potency [11] | Potency [12] | Potency [13] | Potency [16] | outcome [14] | Potency [15]

CC1C=[C-]C=C1.[C-]#[O+].[C-]#[O+].[C-]#[O+].[Mn]
inactive: Potency [1] | Potency [2] | outcome [3] | Potency [4] | Potency [5, 21] | Potency [6] | Potency [8] | Potency [9] | Potency [10] | Potency [12] | Potency [13] | outcome [14] | Potency [15]

CN(C)N=O
inactive: Potency [1] | Potency [2] | outcome [3] | Potency [4] | Potency [5, 21] | Potency [6] | Potency [7] | Potency [8] | Potency [9] | Potency [10] | Potency [11] | Potency [12] | Potency [13] | outcome [14] | Potency [15]

Nc1ccc(Br)cc1
inactive: Potency [1] | Potency [2] | outcome [3] | Potency [4] | Potency [5, 21] | Potency [7] | Potency [8] | Potency [9] | Potency [10] | Potency [12] | Potency [17] | Potency [13] | outcome [14] | Potency [15]

Clc1ccccc1Cl
inactive: Potency [1] | Potency [2] | outcome [3] | Potency [4] | Potency [5, 21] | Potency [6] | Potency [7] | Potency [8] | Potency [9] | Potency [10] | Potency [11] | Potency [12] | Potency [17] | Potency [13] | outcome [14] | Potency [15]

O=NN1CCCCCCC1
inactive: Potency [1] | Potency [2] | outcome [3] | Potency [4] | Potency [5, 21] | Potency [6] | Potency [8] | Potency [9] | Potency [10] | Potency [11] | Potency [12] | Potency [13] | Potency [16] | outcome [14] | Potency [15]

O=[N+]([O-])c1ccccc1
inactive: Potency [1] | Potency [2] | outcome [3] | Potency [4] | Potency [5, 21] | Potency [6] | Potency [7] | Potency [8] | Potency [9] | Potency [12] | Potency [18] | Potency [17] | Potency [13] | Potency [16] | outcome [14] | Potency [15]

Nc1ccccc1C(=O)O
inactive: Potency [1] | Potency [2] | outcome [3] | Potency [4] | Potency [5, 21] | Potency [6] | Potency [8] | Potency [9] | Potency [10] | Potency [11] | Potency [12] | Potency [18] | Potency [17] | Potency [13] | Potency [16] | outcome [14] | Potency [15]

CC(Br)C(=O)O (centres undefined)
inactive: Potency [1] | Potency [2] | outcome [3] | Potency [5, 21] | Potency [6] | Potency [7] | Potency [8] | Potency [9] | Potency [10] | Potency [11] | Potency [12] | Potency [17] | Potency [13] | Potency [16] | outcome [14] | Potency [15]

Clc1ccc(Cl)cc1
inactive: Potency [1] | Potency [2] | outcome [3] | Potency [5, 21] | Potency [6] | Potency [7] | Potency [8] | Potency [9] | Potency [10] | Potency [11] | Potency [12] | Potency [17] | Potency [13] | Potency [16] | outcome [14] | Potency [15]

CC(C#N)CCC#N (centres undefined)
inactive: Potency [1] | Potency [2] | outcome [3] | Potency [4] | Potency [5, 21] | Potency [6] | Potency [8] | Potency [9] | Potency [12] | Potency [18] | Potency [17] | Potency [13] | outcome [14] | Potency [15]

C=CC(N)=O
inactive: Potency [1] | Potency [2] | outcome [3] | Potency [4] | Potency [5, 21] | Potency [6] | Potency [7] | Potency [8] | Potency [9] | Potency [12] | Potency [17] | Potency [13] | Potency [16] | outcome [14] | Potency [15]

O=c1[nH]c(=O)[nH]c(=O)[nH]1
inactive: Potency [1] | Potency [2] | outcome [3] | Potency [4] | Potency [5, 21] | Potency [6] | Potency [8] | Potency [9] | Potency [10] | Potency [11] | Potency [12] | Potency [18] | Potency [17] | Potency [13] | Potency [16] | outcome [14] | Potency [15]

CC(C)(C)OOC(=O)c1ccccc1
inactive: Potency [1] | Potency [2] | outcome [3] | Potency [4] | Potency [5, 21] | Potency [6] | Potency [7] | Potency [8] | Potency [9] | Potency [10] | Potency [11] | Potency [12] | Potency [13] | outcome [14] | Potency [15]

CN(C)CCO
inactive: Potency [1] | Potency [2] | outcome [3] | Potency [4] | Potency [5, 21] | Potency [6] | Potency [8] | Potency [9] | Potency [10] | Potency [11] | Potency [12] | Potency [18] | Potency [13] | Potency [16] | outcome [14] | Potency [15]

NCC(O)c1ccc(O)cc1 (centres undefined)
inactive: Potency [1] | Potency [2] | outcome [3] | Potency [4] | Potency [5, 21] | outcome [19] | outcome [20] | Potency [6] | Potency [7] | Potency [8] | Potency [9] | Potency [10] | Potency [11] | Potency [12] | Potency [13] | Potency [16] | outcome [14] | Potency [15]

CC(C)(C)C(O)(CCc1ccc(Cl)cc1)Cn1cncn1 (centres undefined)
inactive: Potency [1] | Potency [2] | outcome [3] | activation ([5]; at 73.3 µM (top of the series)) -2.94% | Potency [7] | Potency [8] | Potency [9] | Potency [10] | Potency [11] | Potency [12] | Potency [13] | Potency [16] | outcome [14]
active: activation [5, 21] -3.95% [at 94.8 µM] | Potency [18] 55.1 µM
